Measured values as given in PubChem BioAssay AID1159580 (chemical genetic matrix, 2015).
Where “and” joins values, the source holds several entries; their conditions need not be identical. Equal entries are not always repeated. The campaign covered roughly 5,500 compounds. About 2,000 (36%) were called active. Another 18% or so got no clear call; they are omitted. No stated cut-off is given here; in the data, active means normalized growth mostly below about 0.91 (no sharp cut-off); inconclusive means no clear call, values can overlap the other calls; inactive means mostly above about 0.92. Some of the results follow.

Experiment: chemical genetic growth profiling, strain panel (AID 1159580);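 further: tested at 20 µM; growth read once vehicle control cultures reached saturation at 30 °C; 1 = growth at the plate median or of vehicle wells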
Settings: S. cerevisiae deletion strains, growth OD

Measured: normalized growth

CC(C)=CCCC1(C)C=Cc2c(O)c3c(c(CC=C(C)C)c2O1)OC12C(=CCCC1C(C)(C)O[C@@]2(C/C=C(\C)C(=O)O)C(=O)O)C3=O (some centres not stated)
active: locus YAL026C, strain drs2, stronger effect = lower value 0.813 | locus YAL030W, strain snc1, stronger effect = lower value 0.915 | locus YBL061C, strain skt5, stronger effect = lower value 0.918 | locus YBR009C, strain hhf1, stronger effect = lower value 0.86 | locus YBR023C, strain chs3, stronger effect = lower value 0.844 | locus YBR229C, strain ROT2, stronger effect = lower value 0.903 | locus YBR231C, strain swc5, stronger effect = lower value 0.861 | locus YCL011C, strain gbp2, stronger effect = lower value 0.887 | locus YCL029C, strain bik1, stronger effect = lower value 0.907 | locus YDL035C, strain GPR1, stronger effect = lower value 0.782 | locus YDL074C, strain BRE1, stronger effect = lower value 0.685 | locus YDL101C, strain DUN1, stronger effect = lower value 0.834 | locus YDL192W, strain arf1, stronger effect = lower value 0.766 | locus YDR101C, strain arx1, stronger effect = lower value 0.869 | locus YDR137W, strain rgp1, stronger effect = lower value 0.498 | locus YDR159W, strain sac3, stronger effect = lower value 0.694 | locus YDR162C, strain NBP2, stronger effect = lower value 0.377 | locus YDR297W, strain sur2, stronger effect = lower value 0.861 | locus YDR318W, strain mcm21, stronger effect = lower value 0.81 | locus YDR335W, strain msn5, stronger effect = lower value 0.881 | locus YDR388W, stronger effect = lower value 0.884 | locus YDR392W, strain spt3, stronger effect = lower value 0.283 | locus YDR502C, strain sam2, stronger effect = lower value 0.864 | locus YEL003W, strain gim4, stronger effect = lower value 0.907 | locus YEL061C, strain CIN8, stronger effect = lower value 0.89 | locus YER015W, strain faa2, stronger effect = lower value 0.84 | locus YER111C, strain swi4, stronger effect = lower value 0.91 | locus YER155C, strain BEM2 (second series), stronger effect = lower value 0.546 | locus YER155C, strain BEM2, stronger effect = lower value 0.879 | locus YER167W, strain BCK2, stronger effect = lower value 0.807 | locus YGL086W, strain mad1, stronger effect = lower value 0.851 | locus YGL173C, strain kem1, stronger effect = lower value 0.701 | locus YGL248W, strain PDE1, stronger effect = lower value 0.792 | locus YGL253W, strain hxk2, stronger effect = lower value 0.85 | locus YGR078C, strain PAC10, stronger effect = lower value 0.753 | locus YGR135W, strain pre9, stronger effect = lower value 0.863 | locus YHR027C, strain rpn1, stronger effect = lower value 0.814 | locus YHR129C, strain ARP1, stronger effect = lower value 0.808 | locus YHR142W, strain chs7, stronger effect = lower value 0.702 | locus YIL066C, strain RNR3, stronger effect = lower value 0.804 | locus YJL095W, strain BCK1 (second series), stronger effect = lower value 0.609 | locus YJL164C, strain tpk1, stronger effect = lower value 0.86 | locus YJL166W, strain qcr8, stronger effect = lower value 0.851 | locus YJL187C, strain SWE1 (second series), stronger effect = lower value 0.789 | locus YJR043C, strain POL32, stronger effect = lower value 0.822 | locus YKL160W, strain elf1, stronger effect = lower value 0.896 | locus YKR001C, strain vps1, stronger effect = lower value 0.739 | locus YLR027C, strain aat2, stronger effect = lower value 0.911 | locus YLR039C, strain RIC1, stronger effect = lower value 0.366 | locus YLR058C, strain SHM2, stronger effect = lower value 0.803 | locus YLR221C, strain rsa3, stronger effect = lower value 0.823 | locus YLR262C, strain YPT6 (second series), stronger effect = lower value 0.402 | locus YLR268W, strain sec22, stronger effect = lower value 0.772 | locus YLR320W, strain mms22, stronger effect = lower value 0.646 | locus YLR330W, strain CHS5, stronger effect = lower value 0.845 | locus YLR342W, strain FKS1 (second series), stronger effect = lower value 0.77 | locus YLR342W, strain FKS1, stronger effect = lower value 0.818 | locus YLR371W, strain rom2, stronger effect = lower value 0.738 | locus YLR418C, strain cdc73, stronger effect = lower value 0.509 | locus YML016C, strain PPZ1, stronger effect = lower value 0.907 | locus YML032C, strain rad52, stronger effect = lower value 0.828 | locus YMR058W, strain fet3, stronger effect = lower value 0.258 | locus YMR125W, strain sto1, stronger effect = lower value 0.848 | locus YMR205C, strain PFK2, stronger effect = lower value 0.812 | locus YMR223W, strain ubp8, stronger effect = lower value 0.825 | locus YMR231W, strain pep5, stronger effect = lower value 0.762 | locus YMR307W, strain GAS1, stronger effect = lower value 0.317 | locus YNL071W, strain lat1, stronger effect = lower value 0.463 | locus YNL128W, strain TEP1, stronger effect = lower value 0.797 | locus YNL153C, strain GIM3, stronger effect = lower value 0.847 | locus YNL209W, strain ssb2, stronger effect = lower value 0.783 | locus YNL233W, strain BNI4, stronger effect = lower value 0.823 | locus YNL307C, strain MCK1, stronger effect = lower value 0.437 | locus YNL322C, strain KRE1, stronger effect = lower value 0.923 | locus YNR052C, strain pop2, stronger effect = lower value 0.846 | locus YOL147C, strain pex11, stronger effect = lower value 0.867 | locus YOR061W, strain CKA2, stronger effect = lower value 0.831 | locus YOR069W, strain VPS5, stronger effect = lower value 0.847 | locus YOR106W, strain vam3, stronger effect = lower value 0.697 | locus YOR144C, strain elg1, stronger effect = lower value 0.888 | locus YOR184W, strain ser1, stronger effect = lower value 0.632 | locus YOR270C, strain vph1, stronger effect = lower value 0.517 | locus YPL051W, strain arl3, stronger effect = lower value 0.664 | locus YPL055C, strain LGE1, stronger effect = lower value 0.734 | locus YPR163C, strain tif3, stronger effect = lower value 0.524 | strain wtn01, stronger effect = lower value 0.817
0.501 (active) and 0.921 (inactive): locus YHR030C, strain SLT2, stronger effect = lower value
0.263 (active) and 0.923 (inactive): locus YJL095W, strain BCK1, stronger effect = lower value
inactive: locus YAL021C, strain ccr4, stronger effect = lower value 0.996 | locus YBR021W, strain FUR4, stronger effect = lower value 1.03 | locus YBR171W, strain sec66, stronger effect = lower value 1 | locus YBR279W, strain paf1, stronger effect = lower value 0.933 | locus YCL016C, strain dcc1, stronger effect = lower value 0.92 | locus YCL069W, strain vba3, stronger effect = lower value 0.941 | locus YCR088W, strain abp1, stronger effect = lower value 0.988 | locus YDL005C, strain med2, stronger effect = lower value 1.03 | locus YDL040C, strain nat1, stronger effect = lower value 0.999 | locus YDL185W, strain tfp1, stronger effect = lower value 0.964 | locus YDR001C, strain nth1, stronger effect = lower value 0.999 | locus YDR069C, strain doa4, stronger effect = lower value 0.923 | locus YDR195W, strain ref2 1.12 | locus YDR334W, strain swr1, stronger effect = lower value 0.991 | locus YEL037C, strain rad23, stronger effect = lower value 0.987 | locus YEL061C, strain CIN8 (second series), stronger effect = lower value 0.963 | locus YER016W, strain bim1, stronger effect = lower value 0.957 | locus YER110C, stronger effect = lower value 0.953 | locus YFR010W, strain ubp6, stronger effect = lower value 0.919 | locus YGL078C, strain dbp3, stronger effect = lower value 0.998 | locus YGL167C, strain pmr1, stronger effect = lower value 0.996 | locus YGL227W, strain vid30, stronger effect = lower value 1.04 | locus YGL240W, strain doc1, stronger effect = lower value 0.989 | locus YGR252W, strain gcn5, stronger effect = lower value 0.902 | locus YHR013C, strain ard1, stronger effect = lower value 0.96 | locus YHR079C, strain IRE1 (second series), stronger effect = lower value 0.979 | locus YHR079C, strain IRE1, stronger effect = lower value 0.94 | locus YHR094C, strain hxt1, stronger effect = lower value 0.973 | locus YHR200W, strain rpn10, stronger effect = lower value 0.952 | locus YIL073C, strain SPO22, stronger effect = lower value 0.873 | locus YIL125W, strain kgd1, stronger effect = lower value 0.961 | locus YIR030C, strain dcg1, stronger effect = lower value 0.942 | locus YJL092W, strain hpr5, stronger effect = lower value 0.949 | locus YJL115W, strain asf1, stronger effect = lower value 1.04 | locus YJL129C, strain trk1, stronger effect = lower value 0.973 | locus YJL134W, strain LCB3, stronger effect = lower value 0.929 | locus YJL154C, strain vps35, stronger effect = lower value 1.01 | locus YJL168C, strain set2, stronger effect = lower value 0.971 | locus YJR066W, strain TOR1, stronger effect = lower value 0.909 | locus YKL009W, strain mrt4, stronger effect = lower value 1.11 | locus YKL068W, stronger effect = lower value 0.981 | locus YKL085W, strain MDH1 (second series), stronger effect = lower value 0.968 | locus YKL085W, strain MDH1, stronger effect = lower value 0.968 | locus YKR026C, strain gcn3, stronger effect = lower value 1 | locus YKR091W, strain srl3, stronger effect = lower value 0.998 | locus YLL001W, strain dnm1, stronger effect = lower value 0.932 | locus YLL026W, stronger effect = lower value 0.985 | locus YLL041C, strain sdh2, stronger effect = lower value 0.992 | locus YLR102C, strain apc9, stronger effect = lower value 0.988 | locus YLR113W, strain HOG1, stronger effect = lower value 0.882 | locus YLR258W, strain gsy2, stronger effect = lower value 0.924 | locus YLR357W, strain rsc2, stronger effect = lower value 1.01 | locus YLR370C, strain arc18, stronger effect = lower value 0.988 | locus YLR384C, strain iki3, stronger effect = lower value 1.02 | locus YML120C, strain ndi1, stronger effect = lower value 0.964 | locus YML124C, strain tub3, stronger effect = lower value 0.948 | locus YMR078C, strain ctf18, stronger effect = lower value 0.973 | locus YMR129W, stronger effect = lower value 0.935 | locus YMR263W, strain SAP30, stronger effect = lower value 0.936 | locus YNL067W, strain RPL9B, stronger effect = lower value 0.917 | locus YNL183C, strain NPR1, stronger effect = lower value 0.895 | locus YNL248C, strain rpa49, stronger effect = lower value 0.935 | locus YNL250W, strain rad50, stronger effect = lower value 0.956 | locus YNL271C, strain bni1, stronger effect = lower value 0.947 | locus YNL298W, strain CLA4, stronger effect = lower value 0.963 | locus YNL322C, strain KRE1 (second series), stronger effect = lower value 1.04 | locus YNR049C, strain mso1, stronger effect = lower value 0.986 | locus YOL012C, strain htz1 0.267 | locus YOR001W, strain rrp6, stronger effect = lower value 0.901 | locus YOR070C, strain gyp1, stronger effect = lower value 0.931 | locus YOR080W, strain dia2, stronger effect = lower value 1.03 | locus YOR083W, strain WHI5, stronger effect = lower value 0.909 | locus YOR136W, strain idh2, stronger effect = lower value 0.94 | locus YOR231W, strain MKK1, stronger effect = lower value 0.942 | locus YOR265W, strain rbl2, stronger effect = lower value 0.945 | locus YOR290C, strain snf2, stronger effect = lower value 0.944 | locus YOR316C, strain cot1, stronger effect = lower value 0.979 | locus YPL078C, strain atp4, stronger effect = lower value 0.897 | locus YPL106C, strain sse1, stronger effect = lower value 0.993 | locus YPL240C, strain hsp82, stronger effect = lower value 0.955 | locus YPL256C, strain CLN2, stronger effect = lower value 0.893 | locus YPR119W, strain clb2, stronger effect = lower value 0.956 | locus YPR141C, strain kar3, stronger effect = lower value 0.962 | locus YPR167C, strain met16, stronger effect = lower value 0.939
